For 13 compounds, growth results are on record in PubChem BioAssay (NCI).

Common to all, as to experiment: NCI-60 one-dose screen, 48 h (100 = growth as untreated, 0 = no growth, -100 = all killed)
Conditions in all cases: 10 µM

The test system of experiment [1] is SK-MEL-2 melanoma.
Experiment [2] concerns EKVX NSCLC.
Experiment [3] concerns SN12C renal.
In experiment [4] the test system is UO-31 renal.
The subject of experiment [5] is TK-10 renal.
For experiment [6], the system named is ACHN renal.
Experiment [7] deals with CAKI-1 renal.
Experiment [8] deals with A498 renal.
In experiment [9] the test system is CCRF-CEM leukemia.
The subject of experiment [10] is MOLT-4 leukemia.

This is part of a sample that, as a whole, favours compounds with a hit. Of some 83,000 tested, about 20% had one in any assay.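 Values shown are percent growth following 48 h exposure of cells in 96-well plates to a single concentration of compound; below 10 was considered active.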 A number with no mark means an inactive call. The source made the active and inactive calls.

Consider `CCN(CC)CC(O)CNc1ccnc2cc(Cl)c(Cl)cc12` (stereo not given), for which the growth is 108% in [1]; 92% in experiment [2]; 79% in [3]; 53.7% in experiment [4]; 95.2% in experiment [5]; 98.4% in [6]. The growth in experiment [7] was 80.7%; in experiment [8] it was 98.7%; in experiment [9] it was 94.9%; in experiment [10], 82.3%.
Take `COc1ccc(Cn2cc3c(c2-c2cc(OC)c(OC)c(OC)c2)CCc2cnoc2-3)cc1[N+](=O)[O-]`: the growth is 43.4% in experiment [1]; 20.4% in experiment [2]; 43.4% in experiment [3]; 36.9% in [4]; 76.4% in [5]; 60.4% in experiment [6]. For the same compound, the growth in [7] is 16.1%; in experiment [8], 45.2%; in [9], 22%; in [10], 30%.
On to `COc1cc(NS(C)(=O)=O)ccc1Nc1c2ccc(Cl)cc2nc2c(OC)cccc12`, for which the growth is -45.2% (active) in experiment [1]; 70.4% in [2]; -10.7% (active) in [3]; 5.23% (active) in experiment [4]; -55.3% (active) in experiment [5]; -46.4% (active) in experiment [6]. Further, the growth was -37% (active) in [7], -8.95% (active) in experiment [8], 2.75% (active) in experiment [9] and -2.38% (active) in [10].
For the compound `Cc1ccc(S(=O)(=O)Oc2ccccc2-c2ccccc2)cc1`, the growth in experiment [1] is 28.8%; in experiment [2], 46%; in experiment [3], 39.2%; in experiment [4], 22.5%; in experiment [5], 45.5%; in experiment [6], 44.2%. Also, the growth in experiment [7] was 14%; in experiment [8] it was 6.79% (active); in experiment [9] it was 18%; in [10], 20.7%.
With `COc1cc(N=C2C(=O)N(Cc3ccccc3)c3ccccc32)cc(OC)c1OC`, the growth in [1] is 98.3%; in experiment [2], 101%; in experiment [3], 99.6%; in [4] it was 77.3%; in experiment [5] it was 112%; in experiment [6], 97.4%. Further, the growth in [7] is 83.8%; in experiment [8] it was 108%; in experiment [9], 29.5%; in [10] it was 96.9%.
Regarding `CCOc1nc(-c2ccccc2)cc2c(O)c(C(=O)NCCCO)[nH]c(=O)c12`, the growth is 92.7% in experiment [1]; 108% in [2]; 103% in [3]; 79.6% in experiment [4]; 146% in [5]; 91.6% in experiment [6]. In addition, the growth in experiment [7] is 87.8%; in experiment [8], 93.5%; in experiment [9], 68%; in experiment [10], 97%.
Turning to `Nc1ccc2c(c1)Cc1cc(N)c(Cl)cc1-2`, the growth in experiment [1] was 102%; in [2], 57.2%; in experiment [3], 89.8%; in [4], 52.6%; in experiment [5] it was 115%; in [6], 98.5%. Moreover, the growth is 94.1% in [7], 118% in experiment [8], 79.8% in [9] and 90% in experiment [10].
`CC1(C)CC(OCCCC[P+](c2ccccc2)(c2ccccc2)c2ccccc2)CC(C)(C)N1O`: the growth was -23.4% (active) in [1]; 3.22% (active) in experiment [2]; 4.65% (active) in experiment [3]; -18.8% (active) in experiment [4]; -21.1% (active) in experiment [5]; -8.25% (active) in [6]. The growth was -25.7% (active) in experiment [7], -5.35% (active) in [8], -37.1% (active) in experiment [9] and 0.462% (active) in experiment [10].
`COc1cc(C2c3cc4c(cc3C(O)C(CO)C2CO)OCO4)cc(OC)c1OC` (stereo not given): the growth was 32.2% in [1]; 7.57% (active) in [2]; 46.1% in experiment [3]; 13.4% in experiment [4]; 46.7% in experiment [5]; 53.9% in [6]. Further, the growth in experiment [7] was 65.9%; in experiment [8], -0.141% (active); in experiment [9] it was 15.6%; in experiment [10] it was 16.8%.
With `N#CC1C=Cc2c(ccc3ccccc23)N1C(=O)c1ccccc1` (stereo not given), the growth is 40.7% in experiment [1]; 17.3% in [2]; 39.1% in experiment [3]; 38.2% in experiment [4]; 52.8% in experiment [5]; 42.7% in experiment [6]. The growth was 20.6% in experiment [7], -7.88% (active) in experiment [8], 20.3% in experiment [9] and 18.9% in experiment [10].
Regarding `O=C(c1ccccc1)C(Sc1ccccc1)c1ccccc1` (stereo not given), the growth in experiment [1] was 62%; in [2], 106%; in [3], 87.7%; in experiment [4], 79.9%; in experiment [5], 101%; in experiment [6], 34.5%. The growth is 82.5% in experiment [7], 92.1% in experiment [8], 89.9% in experiment [9] and 67% in experiment [10].
Regarding `CC[C@@]1(C(N)=O)CC2C=CC1C2` (stereo not given in full), the growth in [1] was 105%; in experiment [2], 102%; in experiment [3], 102%; in experiment [4], 95.5%; in experiment [5], 108%; in experiment [6], 113%. The growth in [7] was 103%; in [8], 123%; in experiment [9], 87.9%; in [10], 88.3%.
As to `COc1cc(/C=C2\C(=O)Nc3cc(C)c(O)cc32)cc(OC)c1OC`, the growth in experiment [1] was 79.3%; in [2], 48.5%; in experiment [3] it was 71.3%; in experiment [4], 43%; in experiment [5], 85%; in experiment [6] it was 68.4%. In addition, the growth in [7] was 15.7%; in [8] it was 98.2%; in [9], 16.3%; in experiment [10], 53%.
